# Measurements from PubChem BioAssay (Tox21).
# Results filed as inconclusive are left out. Where a call stands in place of a potency, no number is given. Activity calls are given as the source filed them. Calls come from the whole dose curve; as a rule, active = well fitted activation curve with a large enough effect in the repeat runs; inconclusive = weak or mixed curves; inactive = no such curve, though single readings can be large or run the other way.
# Assay: qHTS assay for small molecules that induce genotoxicity in human embryonic kidney cells expressing luciferase-tagged ATAD5 (AID 651632); note: nearly all actives have a fitted effect of over 15% in size
# Details: HEK293T ATAD5-luciferase induction, 16 h; series mostly up to 83.3 µM
# Source text: U.S. Tox21 Program National Center for Advancing Translational Sciences [NCATS] NIH Chemical Genomics Center [NCGC] U.S. Environmental Protection Agency [EPA] National Institutes of Environmental Health Sciences [NIEHS] National Toxicology Program [NTP] U.S. Food and Drug Administration [FDA] Tox21 Assay Overview: As cancer cells divide rapidly and during every cell division they need to duplicate their genome by DNA replication. The failure to do so results in the cancer cell death. Based on this concept, many chemotherapeutic agents were developed but have limitations such as low efficacy and severe side effects etc. A new cell based assay was developed to find the compounds that effectively block DNA replication either by directly damaging DNA or by inhibiting other cellular mechanisms. Enhanced Level of Genome Instability Gene 1 (ELG1; human ATAD5) protein levels increase in response to various types of DNA damage. Using a luciferase reporter-gene tagged with ATAD5, a cell-based assay [developed by Kyungjae Myung, NHGRI, NIH] was used to measure the induction of ATAD5 in human embryonic kidney cells (HEK293T). So, increase in luciferase activity can be used to identify the compounds that cause genetic stress.
# Tox21 Assay Protocol Summary: For genotoxicity screening, 2,000 cells in 5 uL/well were dispensed into white, solid-bottom 1536-well plates using a Multidrop Combi (Thermo Scientific) dispenser. Following transfer of 23 nL compound or DMSO vehicle by a pin tool, the plates were incubated 16 hr at 37C and 5% CO2. 5 ul Amplite (AAT Bioquest, Inc.) was then added to each plate and following 30 min incubation at room temperature, luciferase activity was quantified on a ViewLux CCD-based plate reader.
row,Compound,Potency
1,CC1=C2C[C@H]3[C@@H](CC=C4C[C@@H](O)CC[C@@]43C)[C@@H]2CC[C@]12O[C@@H]1C[C@H](C)CN[C@H]1[C@H]2C,inactive
2,CN1CCc2cc3c(cc2C1O)OCO3 (stereo not given),inactive
3,CCC[CH2][Sn]([CH2]CCC)([CH2]CCC)[CH2]CCC,inactive
4,CCN(CC)Cc1nccn1-c1ccc([N+](=O)[O-])cc1C(=O)c1ccccc1Cl,inactive
5,ClC1(Cl)C2(Cl)C3(Cl)C4(Cl)C(Cl)(Cl)C5(Cl)C3(Cl)C1(Cl)C5(Cl)C24Cl (stereo not given),inactive
6,CC(C)C(Nc1ccc(C(F)(F)F)cc1Cl)C(=O)OC(C#N)c1cccc(Oc2ccccc2)c1 (stereo not given),inactive
7,CC(C)[C@@H](Nc1ccc(C(F)(F)F)cc1Cl)C(=O)OC(C#N)c1cccc(Oc2ccccc2)c1 (stereo not given in full),inactive
8,CC(C)Br,inactive
9,Oc1cc(Cl)cc(Cl)c1,inactive
10,CCNc1nc(NC(C)C(C)C)nc(SC)n1 (stereo not given),inactive
11,O=S1(=O)OCC2C(CO1)C1(Cl)C(Cl)=C(Cl)C2(Cl)C1(Cl)Cl (stereo not given),inactive
12,C=CC(=C)C,inactive
13,COP(=S)(OC)Oc1nc(Cl)c(Cl)cc1Cl,inactive
14,O=[N+]([O-])c1ccccc1-c1ccccc1,inactive
15,ClC1=C(Cl)[C@]2(Cl)[C@@H]3[C@H]4C[C@H]([C@@H]5O[C@H]45)[C@@H]3[C@@]1(Cl)C2(Cl)Cl,inactive
16,COC(=O)c1cc(Oc2ccc(Cl)cc2Cl)ccc1[N+](=O)[O-],inactive
17,Cc1c([N+](=O)[O-])cc2c(c1[N+](=O)[O-])C(C)(C)CC2(C)C,inactive
18,CCn1cc[n+](C)c1 (tested in a mixture with another compound),inactive
19,ClCBr,inactive
20,O=c1[nH]c(Cl)c(Cl)cc1Cl,inactive

row,Compound,Potency
1,CCOP(=S)(OCC)Oc1cc(C)nc(N(CC)CC)n1,inactive
2,C#CCC1=C(C)C(OC(=O)C2C(C=C(C)C)C2(C)C)CC1=O (stereo not given),inactive
3,CSC(=O)c1c(C(F)F)nc(C(F)(F)F)c(C(=O)SC)c1CC(C)C,inactive
4,N#Cc1c[nH]cc1-c1cccc2c1OC(F)(F)O2,inactive
5,NC1CCC(CC2CCC(N)CC2)CC1 (stereo not given),inactive
6,CN1CCc2cc(Cl)c(O)cc2[C@H]2c3ccccc3CC[C@@H]21,inactive
7,CC(=O)[O][Sn]([c]1ccccc1)([c]1ccccc1)[c]1ccccc1,inactive
8,CCC1COC(Cn2cncn2)(c2ccc(Cl)cc2Cl)O1 (stereo not given),inactive
9,Cc1c([N+](=O)[O-])c(C)c([N+](=O)[O-])c(C(C)(C)C)c1[N+](=O)[O-],inactive
10,COC(=O)c1ccccc1S(=O)(=O)NC(=O)Nc1nc(C)nc(OC)n1,inactive
11,CCOP(=O)(Sc1ccccc1)Sc1ccccc1,inactive
12,Oc1cc(Cl)c(Cl)c(Cl)c1Cl,inactive
13,COP(=S)(OC)Oc1ccc([N+](=O)[O-])c(C)c1,inactive
14,O=C(N[C@H]1N=C(c2ccccc2F)c2cccc3c2N(CC3)C1=O)c1cc2ccccc2[nH]1,inactive
15,CCCCC(CC)COC(=O)c1ccccc1C(=O)OCC(CC)CCCC (stereo not given),inactive
16,CC(C)NCC(O)c1ccccc1Cl (stereo not given),inactive
17,CCOP(=S)(NC(C)C)Oc1ccccc1C(=O)OC(C)C (stereo not given),inactive
18,CNC(C)(C)Cc1ccccc1,inactive
19,COc1ccc2c3c1O[C@H]1[C@H](O)CC[C@H]4[C@@H](C2)N(C)CC[C@@]341,inactive
20,O=Cc1ccccc1,inactive
